# Luc counter = blocks Kinase-Glo luciferase, a counter-screen artifact; Kinase-Glo luciferase, ATP luminescence, 8 min; Potency, µM (highest dose often 38.3 µM), inactives show at the top dose activity change, negative = inhibition, actives largely listed as inhibitors; Q27757; hit rate 0.28% among 200,000; active means well fitted curve in the direction sought with a large enough effect; inconclusive means small, poorly fitted or top-dose-only effect, or another doubt; inactive means no such curve, though single readings can be large; an effect the other way counts as inactive or inconclusive; further: nearly all actives have a fitted effect of over 60% in size
#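 Compound is pinned into ATP-containing buffer (10 uM ATP, imidazole pH 7.2, 7 mM MgCl2). Kinase-Glo luciferase reagent is then added. Light output is recorded following an 8-min room-temperature incubation.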
# IMPase Li cell = IMPase inhibition in cells with lithium potentiation; Potency, µM (doses to about 59.4 µM), for the others: top-dose activity, negative = IMPase inhibition, usual class: inhibitors; hit rate 0.35% among 210,000; CHO-M1 cells, IP1 TR-FRET (IP-One), carbachol + lithium; AID 1457; active means well fitted curve in the direction sought with a large enough effect; inconclusive means small, poorly fitted or top-dose-only effect, or another doubt; inactive means no such curve, though single readings can be large; an effect the other way counts as inactive or inconclusive;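 further: IP1 builds up when IMPase is blocked and the TR-FRET signal falls; plate controls were basal vehicle for no effect and high inhibitor control for full effect; nearly all actives have a fitted effect of over 50% in size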
#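 CHO-M1, 2000 cells/well, 16–30 h culture; cpd + low Li+, 30 min 37C; lysis with d2-IP1/Eu-anti-IP1 Ab, 10 min RT; TR-FRET 665/620 ratio and 620 channel; AC50 via Hill.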
# ALDH1A1 inh = inhibitors of human aldehyde dehydrogenase 1A1. P00352. Purified ALDH1A1, NADH fluorescence, propionaldehyde substrate. Potency, µM (top dose mostly 75.3 µM), inactives show at the highest dose activity, negative = inhibition, actives largely listed as inhibitors. hit rate 7.3% among 220,000;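 further: plate controls were no enzyme wells and a reference inhibitor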
# Target sequence (P00352 whole entry, looked up): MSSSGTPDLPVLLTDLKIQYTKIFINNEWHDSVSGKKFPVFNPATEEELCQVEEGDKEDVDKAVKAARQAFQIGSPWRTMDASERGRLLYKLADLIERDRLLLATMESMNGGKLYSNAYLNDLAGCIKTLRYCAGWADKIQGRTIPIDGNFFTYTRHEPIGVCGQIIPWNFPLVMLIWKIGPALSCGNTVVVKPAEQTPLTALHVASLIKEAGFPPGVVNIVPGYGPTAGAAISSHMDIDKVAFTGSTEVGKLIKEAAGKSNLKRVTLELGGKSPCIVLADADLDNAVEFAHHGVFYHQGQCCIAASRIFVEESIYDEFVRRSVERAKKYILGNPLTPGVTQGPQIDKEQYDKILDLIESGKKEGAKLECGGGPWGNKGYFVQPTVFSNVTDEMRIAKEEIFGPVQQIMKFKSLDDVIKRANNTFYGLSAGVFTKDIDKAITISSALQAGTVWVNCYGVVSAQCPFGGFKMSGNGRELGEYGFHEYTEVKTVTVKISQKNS
# HPGD inh = HPGD (human) dehydrogenase inhibition | P15428 | purified HPGD, NADH fluorescence kinetic, PGE2 substrate | Potency, µM, inactives show top-dose activity change, negative = inhibition, actives largely listed as inhibitors | hit rate 4.3% among 150,000 | AID 894
# Target sequence (P15428 whole entry, looked up): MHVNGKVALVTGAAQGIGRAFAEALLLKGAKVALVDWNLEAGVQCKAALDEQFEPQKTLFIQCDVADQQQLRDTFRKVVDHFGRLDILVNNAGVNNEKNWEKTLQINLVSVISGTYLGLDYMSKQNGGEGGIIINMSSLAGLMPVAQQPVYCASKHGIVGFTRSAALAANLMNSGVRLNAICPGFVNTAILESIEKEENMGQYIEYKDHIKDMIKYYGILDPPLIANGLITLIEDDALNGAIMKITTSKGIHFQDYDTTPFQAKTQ
#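 NADH formation kinetics: reaction with 30 uM PGE2 and 1 mM NAD+ (final), 20 nM enzyme, Tris-HCl pH 8 with Tween 20, after 15 min compound preincubation at room temperature. Fluorescence change, last versus first of five reads.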
# Lamin A splicing = LMNA splicing modulation; hit rate 0.01% among 200,000; AID 1487; Potency, µM (titrated, usually from 46.1 µM), without a hit: at the top dose ratio change, negative = inhibition, usual class: inhibitors; HeLa LMNA splicing GFP/RFP minigene ratio, 48 h; active means well fitted inhibition curve with a large enough effect in the signal ratio, with a control signal flat, not every such curve was filed as active; inconclusive means small, poorly fitted or top-dose-only effect, or effect the other way, or a change in a side signal; the % refers to the signal ratio
#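 S3 HeLa cells stably expressing lamin A-EGFP splicing minigene plus DsRed2, 600 cells/well, 48 h compound exposure at 37C. Laser-scanning cytometry; analysed as GFP (500-530 nm)/RFP (575-640 nm) total intensity ratio; 0.5% DMSO vehicle.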
# Active calls of the source: *; u = inconclusive; x = no result shown; [ ] = dose if it differs, or a comment. Most compounds without a hit are left out; they make up all but 9% or so of the library. Unless noted, the call rests on the fitted dose curve; in most records, active means well fitted inhibition curve with a large enough effect (not every such curve was filed as active); inconclusive means small, poorly fitted or top-dose-only effect, or another doubt; inactive means no such curve, though single readings can be large or run the other way. Unless noted, on the % scale 0 is the no-effect control and ±100 the full control effect; potency means the concentration at half of the fitted maximal effect.
SMILES,Luc counter,IMPase Li cell,ALDH1A1 inh,HPGD inh,Lamin A splicing
COc1ccc(-c2cc(-c3n[nH]c(=S)n3-c3ccccc3OC)[nH]n2)cc1,0.6%,1.5%,u,11.2µM*,1.7%
O=C1Nc2ccccc2S/C1=C/NCc1ccccc1Cl,0.7%,7.4%,4.47µM*,x,-15.2%[9.22 µM]
Cc1onc(-c2ccccc2)c1-c1ccnn1S(=O)(=O)c1ccc(Cl)cc1,x,x,7.94µM*,x,x
Cc1cc(C)cc(N(CC(=O)NCCSCc2ccccc2)S(C)(=O)=O)c1,1.6%,5.1%,-5.0%,x,x
N#Cc1nccnc1S(=O)(=O)c1cccs1,x,x,0.447µM*,x,u
CCN(CC)S(=O)(=O)c1ccc(N2CCOCC2)c(NC(=O)COc2ccccc2)c1,-3.2%,12.0%,0.224µM*,x,-14.6%[46 µM]
COc1cc(OC)cc(C(=O)NCC2CCCO2)c1 (stereo not drawn),1.3%,5.8%[38.3 µM],-2.1%,25.1µM*,-2.0%
COc1ccc(NC(=O)N2CC[C@@]3(CCCN(C(=O)c4cccc(F)c4)C3)C2)cc1,-1.0%,9.0%,17.8µM*,-9.5%,x
CCCCS(=O)(=O)/C=C\C=C/S(=O)(=O)CCCC,11.6%,18.7%,3.98µM*,25.1µM*,u
Cc1ccc(C(=O)NC(=S)Nc2ccccc2C(F)(F)F)cc1,x,x,12.6µM*,x,u
Cn1cccc1C(=O)N1CCC2(CCN(Cc3ccc(C#N)cc3)CC2)CC1,-1.4%,33.8%,-4.1%,-14.5%,x
N#Cc1c(-c2c(Cl)cccc2Cl)noc1/C=C/Nc1ccc(C(=O)O)cc1,-2.2%,10.5%,3.55µM*,x,x
Cc1oc2cc3c(C(=O)N4CCCCC4)c(C)oc3cc2c1C(=O)N1CCCCC1,-4.2%,-11.9%[38.3 µM],u,4.47µM*,u
C=C1c2cccc(O)c2C(O)=C2C(=O)[C@]3(O)C(O)=C(C(N)=O)C(=O)C(N(C)C)C3C(O)C12 (stereo partly drawn),-7.5%,17.0%,7.4%,15.8µM*,x
CC(=O)NCC(=O)N[C@H](CCC(=O)O)C(=O)O,0.1%,-3.5%,7.5%,-8.0%,x
CC1(C)Cc2c(sc3c2c(=N)n(Cc2ccco2)c(=O)n3Cc2ccccc2)CO1,2.6%,56.1%[38.3 µM],u,-8.1%,18.2%
Cc1ccc(CNS(=O)(=O)c2ccc(C(C)(C)C)cc2)n1C,0.3%,15.9%[38.3 µM],8.91µM*,-11.0%,8.1%
CCOC(=O)N1CCC(NC(=O)c2cnn(-c3ccc(F)cc3F)c2C2CCN(C(=O)OC(C)(C)C)CC2)CC1,x,x,x,x,6.1%[46 µM]
CN(C)/C=C/C(=O)c1ccc(-n2cccc2)cc1,-18.5%,0.0%,u,x,u
CO[C@]12CC(COC(=O)c3cncc(Br)c3)CN(C)[C@@H]1Cc1cn(C)c3cccc2c13 (stereo partly drawn),0.0%,10.7%,2.3%,-1.6%,x
O=C1CN(C(=O)CNCc2ccccc2Cl)c2ccccc2N1,x,x,20µM*,x,x
Oc1c(Cl)cc(Cl)cc1C1=NNC(c2ccc(Cl)cc2)C1 (stereo not drawn),0.3%,-1.9%,6.31µM*,x,x
COc1ccccc1N1CCN(CC2CN3C(=O)N(C)c4ccccc4C3=N2)CC1 (stereo not drawn),x,21.9%,-0.2%,x,x
Cc1cccc(/C(N)=N/OC(=O)COc2ccc(Cl)cc2)c1,-4.4%,0.6%,10.9%,x,-2.5%[46 µM]
Cc1ccc(S(=O)(=O)/N=C2/NC(=O)/C(=C/c3ccncc3)S2)cc1,1.4%,1.5%,u,14.1µM*,15.6%
SMILES,Luc counter,IMPase Li cell,ALDH1A1 inh,HPGD inh,Lamin A splicing
Nn1c(Cc2cccc3ccccc23)nnc1SCc1c(F)cccc1Cl,10.7%,4.7%,2.7%,22.4µM*,-4.5%
C#CCn1cnc2c(cnn2-c2ccc(C)c(C)c2)c1=O,-2.5%,-1.1%[38.3 µM],14.1µM*,-16.2%,-4.6%
Cn1c(-c2ccc(F)cc2)cnc1NCc1ccccc1,-1.0%,19.7%,u,-30.0%,-17.7%
Cc1ccccc1OC(C)C(=O)NC1CCCC1 (stereo not drawn),1.4%,19.6%[38.3 µM],-3.1%,12.6µM*,5.7%
COc1ccc(C)cc1C(=O)CCC(=O)Nc1ccccc1N1CCOCC1,-2.8%,16.0%[38.3 µM],28.2µM*,-12.4%,8.2%
C#CC(=O)N(c1cccc(OC)c1)C(C(=O)NC1CCCC1)c1cccs1 (stereo not drawn),-0.9%,23.2%[38.3 µM],15.8µM*,u,u
O=C(c1cnn(C(=O)COc2ccc(Cl)cc2)c1)c1ccccc1O,3.9%,6.4%,4.47µM*,-16.5%,5.8%
CCCCCn1c(=O)[nH]c2cc(C(=O)NCc3ccccn3)ccc2c1=O,-3.7%,u,12.6µM*,x,-12.2%[46 µM]
O=C(NC1CCNCC1)C1CC1,-2.5%,-2.6%,-11.7%,x,x
C=CCSc1nc2ccccc2n1S(=O)(=O)c1ccc(C)cc1,-1.0%,3.0%,2.4%,-2.7%,-14.1%
O=C(O)/C=C/C(=O)Nc1ccc(SC(F)(F)C(F)(F)C(F)(F)F)cc1,4.9%,-2.4%,28.2µM*,x,u
CC(C)C(OC(=O)c1ccco1)C(=O)NC1CCCCC1 (stereo not drawn),-3.4%,2.6%[38.3 µM],8.5%,-3.2%,12.1%
CC(C)Cn1c(SCC(=O)N2CCCCC2)nc2ccccc2c1=O,1.4%,3.2%,22.4µM*,-10.5%,-12.9%
O=C1CN(C(=O)COc2ccccc2F)c2ccccc2N1,-2.1%,-1.1%,17.8µM*,-19.7%,10.7%
Cc1ccnc(NS(=O)(=O)c2ccc(NC(=O)C3COc4ccccc4O3)cc2)n1 (stereo not drawn),-4.8%,-4.8%,-4.9%,x,x
CN(C)/C=C/C(=O)c1cccc(C(F)(F)F)c1,-1.1%,19.0%,u,x,x
O=C(CN1CCCc2ccccc21)NCc1ccccc1Cl,x,x,u,x,-0.1%
Cc1nn2c(=O)cc(COC(=O)c3cccs3)nc2s1,x,x,x,x,2.3%[46 µM]
CC1=Nc2ccccc2N=C(NC(=O)CN2CCN(c3ccccc3)CC2)C1c1ccccc1 (stereo not drawn),x,0.3%,0.891µM*,x,x
COc1ccc(OC)c(NC(=O)C2CCC(CNc3c(N4CCC(C)CC4)c(=O)c3=O)CC2)c1 (stereo not drawn),1.4%,9.3%[38.3 µM],2.5%,25.1µM*,u
COc1ccccc1N1CCN(C(=O)CN(C)S(=O)(=O)c2cc(C)ccc2OC)CC1,-1.8%,8.2%,3.7%,x,5.0%[46 µM]
COC(=O)c1cc(C#N)c(NCc2ccc(Cl)cc2Cl)nc1C,-0.9%,8.91µM*,-3.9%,u,-1.0%
COc1cc([N+](=O)[O-])ccc1NC(=O)N1CCN(c2cc(-c3noc(C)n3)ccc2C)CC1,x,x,x,x,5.9%[46 µM]
O=C(c1cccc(F)c1)N1CCC[C@@]2(CCN(c3ccccc3)C2)C1,-4.0%,37.5%,1.12µM*,7.94µM*,x

# Compound activity from PubChem.
